Test results as given in PubChem BioAssay AID727 (The Scripps Research Institute Molecular Screening Center, 2007).
Among all 97,000 compounds or so, about 810 (0.84%) were called active. The sample as a whole holds a higher share of actives than the screen did. A number with no mark means an inactive call. Cut-off read from the data, not from the text of the source: active = inhibition above about 19%; inactive = the rest.

Biological target: Focal adhesion kinase 1 (Homo sapiens) (UniProt Q05397)
Sequence (Q05397 whole entry, looked up): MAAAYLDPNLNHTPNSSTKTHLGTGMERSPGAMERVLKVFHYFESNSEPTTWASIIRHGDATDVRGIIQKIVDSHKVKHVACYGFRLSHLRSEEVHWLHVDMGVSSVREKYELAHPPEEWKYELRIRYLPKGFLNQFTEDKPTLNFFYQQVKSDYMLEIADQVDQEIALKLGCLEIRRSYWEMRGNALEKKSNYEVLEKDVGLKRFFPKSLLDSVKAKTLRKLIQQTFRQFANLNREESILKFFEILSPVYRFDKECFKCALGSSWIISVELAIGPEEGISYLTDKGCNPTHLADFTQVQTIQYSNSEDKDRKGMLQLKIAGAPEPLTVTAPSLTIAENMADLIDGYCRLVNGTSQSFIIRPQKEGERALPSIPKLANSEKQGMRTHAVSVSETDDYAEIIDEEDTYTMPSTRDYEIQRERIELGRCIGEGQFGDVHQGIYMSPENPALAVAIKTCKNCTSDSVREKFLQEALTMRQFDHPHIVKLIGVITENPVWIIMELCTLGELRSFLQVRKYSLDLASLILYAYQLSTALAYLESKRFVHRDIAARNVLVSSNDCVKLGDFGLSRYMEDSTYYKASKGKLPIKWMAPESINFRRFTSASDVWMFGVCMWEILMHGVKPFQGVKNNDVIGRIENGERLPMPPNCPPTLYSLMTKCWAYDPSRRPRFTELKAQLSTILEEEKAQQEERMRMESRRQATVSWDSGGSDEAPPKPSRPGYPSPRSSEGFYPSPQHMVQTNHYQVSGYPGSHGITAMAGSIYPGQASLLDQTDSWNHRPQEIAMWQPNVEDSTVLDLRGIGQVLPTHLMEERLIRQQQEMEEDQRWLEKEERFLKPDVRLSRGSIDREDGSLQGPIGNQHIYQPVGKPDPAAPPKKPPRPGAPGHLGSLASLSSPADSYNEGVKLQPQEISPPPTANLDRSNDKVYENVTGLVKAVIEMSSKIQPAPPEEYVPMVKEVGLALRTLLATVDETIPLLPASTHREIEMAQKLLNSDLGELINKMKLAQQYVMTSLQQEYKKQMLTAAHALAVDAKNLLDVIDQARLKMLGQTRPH
Test: human PTK2 enzyme activity blockers – biochemical, primary screen (AID 727);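 note: 0% = DMSO and 100% = reference compound high control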
Conditions: biochemical FAK kinase activity assay; active compounds read high;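 tested at 7 µM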

Structure (SMILES)	inhibition
Cc1ccc(/C=N\n2c(-c3ccccc3)n[nH]c2=S)s1	0.69%
CC(=O)c1cccc(NC(=O)N2CCCC2C(=O)NCCc2ccccc2)c1 (stereo unspecified)	-0.1%
CC(=NCc1ccco1)C1=C(O)c2ccccc2C1=O	27.9% (active)
COc1ccccc1OCCNc1cc(N2CCOCC2)ccc1[N+](=O)[O-]	0.07%
Cn1c(SCC(=O)C(C)(C)C)nnc1-c1ccccn1	-1.08%
CNC(=O)CSc1nnnn1-c1ccc(C)cc1C	2.36%
CCN(c1ccccc1)S(=O)(=O)c1ccc(C(=O)Nc2nccs2)cc1	1.43%
CCCOc1ccc(NC(=O)C2CCCNC2=O)cc1 (stereo unspecified)	40.2% (active)
CCN(CC)c1nc(-c2ccccc2)cc(C(F)(F)F)c1C#N	4.59%
Cc1ccc(-c2nn(C(C)(C)C)c3ncnc(N)c23)cc1	38.8% (active)
O=c1c2ccccc2nc2n1C(CSCc1ccccc1)CS2 (stereo unspecified)	7.02%
CN(CCO)Cc1csc2ccc(Br)cc12	-0.2%
CCN(CC)S(=O)(=O)c1ccc(N(C)Cc2ccc(C(F)(F)F)cc2)nc1	-0.16%
Cc1cccc(NC(=O)C(C)N2C(=O)C3C4CC(C(Br)C4Br)C3C2=O)c1 (stereo unspecified)	3.39%
CCc1ccc2nc3sc(C(=O)Nc4nnc(CC)s4)c(N)c3cc2c1	33.3% (active)
CC(=C1C(=O)c2ccccc2C1=O)N1CCN(c2ccccn2)CC1	-0.27%
Cc1cc(NC(=O)c2cnn3cccnc23)n(-c2ccccc2)n1	20.4% (active)
COC(=O)c1ccccc1NC(=O)CSc1nnnn1C	-1.15%

Structure (SMILES)	inhibition
CCn1nnnc1SCC(=O)c1ccc(C)cc1C	21.8% (active)
O=C(CSc1nc2cccnc2n1Cc1ccccc1)N1CCc2ccccc21	1.41%
Cc1cccc(NC(=O)c2cc(N3C(=O)CCC3=O)ccc2Cl)n1	-0.12%
O=C(/C=C/c1ccco1)Nc1ccc(Oc2ccccc2)cc1	0.45%
O=C1CCN(C(=O)Nc2ccccc2)N1	-0.01%
CCn1c(SCC(=O)Nc2nc(C)cs2)nnc1C(C)NC(=O)c1ccccc1 (stereo unspecified)	-0.18%
O=C(Nc1ccc(F)c(Cl)c1)C1CCN(S(=O)(=O)c2cccnc2)CC1	5.16%
CCN(CC)S(=O)(=O)c1cccc(C(=O)Nc2ccccc2)c1	7.09%
O=C(Nc1ccccc1)c1cccnc1Nc1ccccc1	1.76%
COc1ccccc1N(C)S(=O)(=O)c1ccc(C(=O)N2CCC(C(N)=O)CC2)cc1	-1.2%
CCN1C(=O)/C(=C\N2CCOCC2)SC1=S	-1.1%
O=C(CSc1nnnn1-c1ccccc1)NCc1ccco1	5.37%
Cc1cccc(N(C(=O)Cc2cccs2)C(C(=O)NC2CCCC2)c2ccsc2)c1 (stereo unspecified)	2.56%
COc1ccc(CCn2c(=N)c(C(=O)NCc3ccco3)cc3c(=O)n4cccc(C)c4nc32)cc1	1.33%
Brc1ccc(/C=N/N2CCN(C3c4ccccc4-c4ccccc43)CC2)s1	-1.5%
COc1ccc(C2Nc3ccccc3C(=O)N2Cc2ccccc2)cc1Cn1nnc2ccccc21 (stereo unspecified)	1.35%
O=C(Nc1ccc(-n2ccnc2P(=O)(O)c2ccccc2)cc1)c1ccccc1Br	22.8% (active)
N#CC1=C(N)N(c2ccccc2)C2=C(C(=O)CCC2)C1c1ccccc1 (stereo unspecified)	0.57%
